This note sets out measurements from PubChem BioAssay.

For test [1], the system named is Plasmodium falciparum Sir2 (PF13_0152, Sir2A). Description: pfSir2 binders on small-molecule microarrays, primary screen, biochemical, small-molecule microarray, 635 nm fluorescence (AID 1098).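 Note: score merges spot fluorescence intensity with its signal-to-noise ratio.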 Conditions: small-molecule microarray binding, fluorescence 635 nm; higher = more signal.
The nature of test [2]: small-molecule microarray binders of probe aDKK1, primary screen, biochemical, biotinylated probe, 635/667 nm fluorescence (AID 1099).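 Note: score merges 667nm spot fluorescence with signal to noise across triplicate slides.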 Conditions: higher = more signal.
A short description of test [3]: small-molecule microarray binders of probe aCHRDL2, primary screen, biochemical, biotinylated probe, 635/667 nm fluorescence (AID 1100). To be noted: higher = more signal.
A short description of test [4]: splicing luciferase reporter signal modulators, primary screen, spliceosome inhibition project, cell-based, HEK293, splice +/- reporter (AID 1101).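 Note: HEK293 cells carrying a splicing-competent luciferase reporter gene; test concentration not given here.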 Conditions: luminescence, 24 h, higher = more signal, called active from +8 up or from −8 down.
The target in test [5] is Fibroblast growth factor 10 (Homo sapiens) (UniProt O15520). Put plainly: FGF10 binders on small-molecule microarrays, primary screen, biochemical, small-molecule microarray, 635 nm fluorescence (AID 1102). Conditions: FGF10 binding, fluorescence 635 nm, higher = more signal.
Sequence of Fibroblast growth factor 10 (Homo sapiens) (O15520 whole entry, looked up): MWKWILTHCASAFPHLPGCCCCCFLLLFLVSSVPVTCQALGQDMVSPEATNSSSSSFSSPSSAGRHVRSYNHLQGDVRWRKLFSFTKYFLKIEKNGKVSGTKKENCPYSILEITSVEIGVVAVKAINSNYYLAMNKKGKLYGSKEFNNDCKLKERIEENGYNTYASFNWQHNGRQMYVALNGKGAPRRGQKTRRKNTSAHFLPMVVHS
Test [6] deals with glycogen synthase kinase-3 (GSK3A per assay name; protocol says GSK3B). Description: GSK3 binders on small-molecule microarrays, primary screen, biochemical, small-molecule microarray, 635 nm fluorescence, GSK3A (AID 1103). Note: the record names both GSK3A and GSK3B. Conditions: small-molecule microarray binding, fluorescence 635 nm; higher = more signal.
The target of test [7] is Epidermal growth factor receptor (Homo sapiens) (UniProt P00533). Description: EGFR binders on small-molecule microarrays, primary screen, biochemical, small-molecule microarray, 635 nm fluorescence (AID 1104).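 Note: score merges 667 nm emission intensity with spot signal to noise over triplicate slides.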 To be noted: EGFR binding, higher = more signal.
Sequence of Epidermal growth factor receptor (Homo sapiens) (P00533 whole entry, looked up): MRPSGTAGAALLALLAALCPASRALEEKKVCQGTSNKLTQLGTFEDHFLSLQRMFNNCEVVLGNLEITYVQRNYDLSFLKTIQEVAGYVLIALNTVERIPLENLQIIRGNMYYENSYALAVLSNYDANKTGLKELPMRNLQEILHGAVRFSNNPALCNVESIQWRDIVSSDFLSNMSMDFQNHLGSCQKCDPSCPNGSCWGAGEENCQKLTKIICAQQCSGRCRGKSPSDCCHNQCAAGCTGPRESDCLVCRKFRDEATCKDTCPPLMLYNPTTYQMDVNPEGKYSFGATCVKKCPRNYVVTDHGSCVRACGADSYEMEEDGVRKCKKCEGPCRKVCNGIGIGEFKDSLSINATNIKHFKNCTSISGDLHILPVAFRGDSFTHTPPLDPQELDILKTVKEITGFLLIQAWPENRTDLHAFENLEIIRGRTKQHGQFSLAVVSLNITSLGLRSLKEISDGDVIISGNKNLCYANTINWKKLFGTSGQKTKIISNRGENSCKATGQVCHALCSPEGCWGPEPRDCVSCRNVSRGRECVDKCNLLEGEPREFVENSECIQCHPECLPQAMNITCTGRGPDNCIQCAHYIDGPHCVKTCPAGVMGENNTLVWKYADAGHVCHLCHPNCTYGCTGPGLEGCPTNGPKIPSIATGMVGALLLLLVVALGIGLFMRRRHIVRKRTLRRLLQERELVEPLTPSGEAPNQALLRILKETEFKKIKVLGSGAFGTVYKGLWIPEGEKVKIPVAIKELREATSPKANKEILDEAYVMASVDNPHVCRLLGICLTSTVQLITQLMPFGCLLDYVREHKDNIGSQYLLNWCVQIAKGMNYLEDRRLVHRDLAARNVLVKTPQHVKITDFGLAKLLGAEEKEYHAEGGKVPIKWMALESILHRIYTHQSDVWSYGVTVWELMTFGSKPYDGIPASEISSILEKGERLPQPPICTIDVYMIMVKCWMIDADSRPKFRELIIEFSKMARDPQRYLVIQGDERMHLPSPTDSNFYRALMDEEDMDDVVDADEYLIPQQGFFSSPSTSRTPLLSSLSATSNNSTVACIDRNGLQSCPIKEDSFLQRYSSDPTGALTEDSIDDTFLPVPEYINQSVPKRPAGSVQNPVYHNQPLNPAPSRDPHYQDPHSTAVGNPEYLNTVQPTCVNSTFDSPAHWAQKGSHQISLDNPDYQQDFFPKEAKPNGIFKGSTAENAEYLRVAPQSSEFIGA
Test [8] has as its target Follistatin-related protein 3 (Homo sapiens) (UniProt O95633). Description: FSTL3 binders on small-molecule microarrays, primary screen, biochemical, small-molecule microarray, 635 nm fluorescence (AID 1105).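 Note: score merges emission near 667 nm and signal to noise per printed spot across three slides.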 Conditions: FSTL3 binding, higher = more signal.
Test [9] addresses Dickkopf-related protein 1 (Homo sapiens) (UniProt O94907). Description: DKK1 binders on small-molecule microarrays, primary screen, biochemical, small-molecule microarray, 635 nm fluorescence scan (AID 1106).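 Note: score merges emission near 667 nm with signal to noise over three replicate slides.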 To be noted: DKK1 binding, higher = more signal.
Test [10] deals with Inhibin beta A chain (activin A). Description: INHBA (activin A) binders on microarrays, primary screen, biochemical, small-molecule microarray, 635 nm fluorescence scan (AID 1107).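 Note: mouse activin A protein probed at 4.33 µg/mL on printed slides; score merges bound-protein fluorescence near 667 nm with spot signal-to-noise.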 Conditions: small-molecule microarray binding, higher = more signal.
Test [11] has as its system Human papillomavirus type 1a protein E7 (residues 44-93). Description: HPV1a E7 fragment binders on microarrays, primary screen, biochemical, small-molecule microarray, residues 44-93, 635 nm fluorescence (AID 1108).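 Note: E7 fragment applied at 1 µg/mL in TBST for 1 h at 4 C; score combines spot fluorescence with its signal to noise ratio.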 To be noted: small-molecule microarray binding, fluorescence 635 nm; higher = more signal.
A short description of test [12]: modulators of HCV replicon luciferase signal, primary screen, HCV replication inhibitor project, Huh7 cells, luciferase reporter (AID 1109).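 Note: huh7 hepatoma cells harbouring a luciferase neomycin HCV replicon reporter; luciferase luminescence as measure of HCV replicon replication; test concentration not given here.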 To be noted: 48 h, higher = more signal. On the technique in general: In antiviral work, replicon cells carry a viral genome segment that copies itself.
Test [13] concerns the target Left-right determination factor 2 (Homo sapiens) (UniProt O00292). Put plainly: LEFTY2 binders on small-molecule microarrays, primary screen, biochemical, small-molecule microarray, 635 nm fluorescence scan (AID 1110). To be noted: LEFTY2 binding, higher = more signal.
Test [14] concerns the target Calmodulin-1 (Homo sapiens) (UniProt P0DP23). Description: CALM1 binders on microarrays, EGTA buffer, profiling panel, biochemical, small-molecule microarray, Cy5-labelled CALM1 (AID 1111).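 Note: labelled calmodulin applied in Tris saline Tween buffer holding calcium plus EGTA and DTT.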 Conditions: Cy5-CALM1 binding fluorescence, higher = more signal.
Test [15] has the same target. Put plainly: calcium-bound CALM1 binders on microarrays, profiling panel, artefact control for SMM control-protein annotation, biochemical, small-molecule microarray, Cy5-labelled CALM1, plus calcium (AID 1112).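 Note: score merges spot fluorescence with signal to noise from triplicate slides.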 Conditions: Cy5-CALM1 binding fluorescence, higher = more signal.
Test [16] can be described thus: small-molecule microarray binders of probe aWnt5a, primary screen, biochemical, biotinylated probe, 635/667 nm fluorescence (AID 1113).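 Note: score merges 667 nm fluorescence intensity with signal-to-noise per printed feature.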 To be noted: higher = more signal.
Test [17] can be described thus: small-molecule microarray binders of probe aShh, primary screen, biochemical, biotinylated probe, 635/667 nm fluorescence (AID 1114).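 Note: probe is biotin-labelled aShh protein from a stem cell growth factor screen; measures binding of labelled protein to compounds printed on the slide; score merges feature fluorescence at 667 nm with signal-to-noise.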 Conditions: higher = more signal.
A short description of test [18]: small-molecule microarray binders of probe aNog, primary screen, biochemical, biotinylated probe, 635/667 nm fluorescence (AID 1115).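 Note: probe is biotinylated aNog protein used at 0.15 µg/mL for 1 h at 4 C; z-score combines 667 nm fluorescence of each spot with its signal to noise.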 Conditions: higher = more signal.
Test [19] deals with Torsin-1A-interacting protein 1 (Homo sapiens) (UniProt Q5JTV8). Description: LAP1 binders from COS7 cell lysate, primary screen, small-molecule microarray, 635/667 nm fluorescence (AID 1116). To be noted: COS7-hLAP1 lysate binding, 635 nm fluorescence, higher = more signal.
Sequence of Torsin-1A-interacting protein 1 (Homo sapiens) (Q5JTV8 whole entry, looked up): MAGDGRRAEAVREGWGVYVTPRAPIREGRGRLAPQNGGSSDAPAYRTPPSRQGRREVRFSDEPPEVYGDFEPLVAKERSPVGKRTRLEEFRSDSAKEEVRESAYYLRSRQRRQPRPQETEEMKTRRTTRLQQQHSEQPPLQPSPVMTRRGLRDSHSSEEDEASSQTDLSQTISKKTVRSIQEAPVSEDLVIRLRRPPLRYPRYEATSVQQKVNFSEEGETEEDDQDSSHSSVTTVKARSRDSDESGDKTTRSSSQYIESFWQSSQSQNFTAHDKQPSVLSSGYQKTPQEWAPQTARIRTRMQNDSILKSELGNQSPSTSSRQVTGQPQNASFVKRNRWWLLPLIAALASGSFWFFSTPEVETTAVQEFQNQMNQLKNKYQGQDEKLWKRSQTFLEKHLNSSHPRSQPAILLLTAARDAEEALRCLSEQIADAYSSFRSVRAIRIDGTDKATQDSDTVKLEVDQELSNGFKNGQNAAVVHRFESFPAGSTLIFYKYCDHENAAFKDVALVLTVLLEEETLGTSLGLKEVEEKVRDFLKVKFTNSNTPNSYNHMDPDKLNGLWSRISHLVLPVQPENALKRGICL
For test [20], the target named is Alpha-bungarotoxin (Bungarus multicinctus) (UniProt P60615). Description: alpha-bungarotoxin binders on microarray, profiling panel, artefact control for SMM control protein annotation, biochemical, small-molecule microarray, Alexa647 label, 635/667 nm fluorescence (AID 1117). Conditions: alpha-BTX-A647 binding fluorescence, higher = more signal.
Sequence of Alpha-bungarotoxin (Bungarus multicinctus) (P60615 whole entry, looked up): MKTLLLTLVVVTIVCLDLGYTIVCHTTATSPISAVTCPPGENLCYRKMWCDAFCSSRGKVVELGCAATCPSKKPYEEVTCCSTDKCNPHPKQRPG

The source made the active and inactive calls.

Sequence of Dickkopf-related protein 1 (Homo sapiens) (O94907 whole entry, looked up): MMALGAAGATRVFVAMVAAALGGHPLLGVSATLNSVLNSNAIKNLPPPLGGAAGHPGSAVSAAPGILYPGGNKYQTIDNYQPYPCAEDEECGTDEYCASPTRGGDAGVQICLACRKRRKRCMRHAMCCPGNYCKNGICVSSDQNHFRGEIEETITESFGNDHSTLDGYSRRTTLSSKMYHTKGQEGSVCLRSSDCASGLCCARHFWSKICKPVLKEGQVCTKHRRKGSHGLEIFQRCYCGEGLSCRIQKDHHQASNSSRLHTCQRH
Sequence of Follistatin-related protein 3 (Homo sapiens) (O95633 whole entry, looked up): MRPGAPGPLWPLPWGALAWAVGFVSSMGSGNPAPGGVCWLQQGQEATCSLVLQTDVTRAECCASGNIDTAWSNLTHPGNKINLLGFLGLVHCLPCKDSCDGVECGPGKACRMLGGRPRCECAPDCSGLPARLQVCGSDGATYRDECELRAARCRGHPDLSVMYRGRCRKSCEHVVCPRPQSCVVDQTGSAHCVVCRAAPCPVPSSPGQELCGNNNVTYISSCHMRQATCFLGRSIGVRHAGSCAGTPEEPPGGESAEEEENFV
Sequence of Left-right determination factor 2 (Homo sapiens) (O00292 whole entry, looked up): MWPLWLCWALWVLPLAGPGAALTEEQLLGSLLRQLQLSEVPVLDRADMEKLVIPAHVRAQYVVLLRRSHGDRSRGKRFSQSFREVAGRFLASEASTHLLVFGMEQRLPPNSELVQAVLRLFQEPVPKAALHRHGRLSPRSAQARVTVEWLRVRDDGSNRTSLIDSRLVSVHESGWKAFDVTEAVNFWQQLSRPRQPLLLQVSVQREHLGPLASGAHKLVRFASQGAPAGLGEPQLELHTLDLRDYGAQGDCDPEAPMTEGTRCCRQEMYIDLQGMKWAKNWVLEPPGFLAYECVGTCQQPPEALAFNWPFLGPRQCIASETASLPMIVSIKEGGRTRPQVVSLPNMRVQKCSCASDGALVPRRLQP

Regarding `CCOC(=O)C[C@H]1[C@H](OC(=O)c2ccc(C(=O)c3ccccc3)cc2)[C@@H](NC(=O)Cc2ccc(OC)cc2)c2cc(OCCCO)ccc2N1C(=O)c1ccc2ccccc2n1`, the composite z-score in test [1] was 0.31; in test [2], 0.05; in [3], 0.161; in [5] it was 0.526; in test [6], 0.392; in test [7], 0.208. The composite z-score turned out to be 0.811 in test [8]; 0.0905 in test [9]; 0.468 in test [10]; 0.998 in test [11]; 0.816 in test [13]; 0.985 in test [14]. The composite z-score in test [15] was 0.336; in [16], -0.131; in [17] it was -0.0709; in [18], -0.526; in [19] it was 0.566; in test [20], 0.738. Also, the z-score is 0.409 (inactive) in [4] and -0.873 in test [12].
As for `COC(=O)[C@@]1(CCC(=O)OC(C)(C)C)N=C(c2ccc(OCCCO)cc2)O[C@H]1c1ccccc1`, the composite z-score in test [1] was 1.22; in [2] it was 0.592; in [3], 0.997; in test [5] it was -0.19; in test [6], -0.0344; in test [7] it was -1.03. Besides, the composite z-score is -0.808 in test [8]; -0.239 in test [9]; 0.501 in test [10]; 0.255 in [11]; -0.211 in test [13]; 0.0108 in test [14]. Besides, the composite z-score in [15] was -0.181; in [16], -0.0161; in [17], 0.351; in test [18], 0.711; in [19], 0.692; in [20], 0.629. Further, the z-score in [4] was 0.509 (inactive); in [12], -1.79.
As for `[N-]=[N+]=Nc1ccccc1C[C@]1(C(=O)N2CCCCC2)COC(c2ccc(OCCCO)cc2)=N1`, the composite z-score is -0.315 in test [1]; 0.149 in [2]; 0.89 in test [3]; 1.28 in test [5]; 1.3 in test [6]; -0.214 in test [7]. In addition, the composite z-score in test [8] is 0.615; in test [9], -0.482; in test [10] it was 1.01; in test [11], 1.44; in test [13], -0.241; in [14] it was 1.35. Further, the composite z-score in test [15] was 0.234; in test [16], 0.117; in [17] it was -0.217; in [18], -0.673; in test [19], 1.03; in [20] it was 0.465. The values for the z-score in [4] and in [12] were -0.806 (inactive) and -2.43, respectively.
In the case of `O=C(NCCN1CCOCC1)[C@@H]1c2ccccc2C(=O)N(Cc2cc(C(F)(F)F)cc(C(F)(F)F)c2)[C@H]1c1ccc(CO)cc1`, the composite z-score is 1.51 in test [1]; 0.254 in test [2]; 0.851 in test [3]; -1.17 in test [5]; -0.332 in [6]; -1.35 in test [7]. In addition, the composite z-score in test [8] is -1.55; in test [9], -1.23; in [10], -1.54; in test [11], 1.35; in [13], -0.775; in test [14], -0.253. Besides, the composite z-score is -0.198 in [15]; -0.0161 in [16]; 0.123 in test [17]; 0.0763 in [18]; -0.729 in test [19]; 2.1 in test [20]. Besides, the z-score is 0.91 (inactive) in [4] and -1.16 in test [12].
Take `C=CCN1C(=O)[C@]2(O[C@H](CCO)[C@@H]([Si](C)(C)c3ccc(OC)cc3)[C@@H]2C)c2cc(N(C=O)c3ccccc3)ccc21`: the composite z-score is 0.465 in test [1]; -0.128 in test [2]; 0.348 in test [3]; -0.0285 in test [5]; -0.116 in [6]; -0.414 in [7]. Besides, the composite z-score is -0.0666 in test [8]; -0.113 in [9]; 0.407 in [10]; -0.823 in test [11]; -0.155 in test [13]; 0.393 in test [14]. Also, the composite z-score in test [15] is 0.217; in test [16], -0.096; in test [17] it was 0.0684; in [18] it was 0.337; in test [19], 0.753; in test [20], 0.607. Moreover, the z-score in test [4] is -2.19 (inactive); in test [12], -5.14.
For the compound `CCOc1ccc(N2C(=O)CSC2c2cccc([N+](=O)[O-])c2)cc1` (stereo not given), the composite z-score in test [1] is 0.891; in test [2], -0.117; in test [3], -0.0935; in test [5], 0.344; in test [6] it was 0.0863; in test [7], 0.354. Besides, the composite z-score in test [8] is 0.241; in test [9], 0.168; in test [10] it was -0.0762; in test [11], 1.35; in [13], 0.216; in test [14], 0.847. Besides, the composite z-score in [15] was 0.615; in test [16], -0.0383; in [17] it was 0.0796; in [18], -0.194; in [19], 0.143; in [20], 1.5. For the same compound, the figures for the z-score in test [4] and in test [12] were -0.105 (inactive) and -0.343, respectively.
Turning to `CCCC[C@H]1C[C@@H]1[C@@H]1N(P(=O)(c2ccccc2)c2ccccc2)C[C@@](O)(c2ccccc2)CC12CC2`, the composite z-score in test [1] was 0.17; in [2], 1.12; in test [3], 1.28; in test [5], -0.295; in [6] it was 0.0826; in [7] it was -0.678. Further, the composite z-score in test [8] is 0.21; in test [9], -1.51; in test [10], 0.973; in test [11], 0.713; in [13] it was -1.06; in test [14], 1.96. Besides, the composite z-score in test [15] is 1.03; in test [16], 0.145; in [17], 0.149; in [18], -0.753; in test [19], 0.727; in [20] it was 0.217. In addition, the z-score in test [4] is -0.644 (inactive); in test [12] it was -2.71.
